Giardia killer: Small Molecules that selectively kill Giardia lamblia: qHTS. Giardia lamblia trophozoite viability. activity change, % at 7.66 µM, hits read low. 340,000 tested, 0.15% active. AID 540267, 2011; in the data active = activity change below about -80%; inconclusive = between about -30% and that limit;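 also: parasites exposed to compound for two days anaerobically before the ATP read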
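Trophozoite viability was measured as ATP-dependent luminescence, read 15-30 min after reagent addition. Before that, parasites at 100 cells/well were exposed to compounds for 48 h, anaerobically, at 37 deg C.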
ELG1 repair inh: qHTS screen for small molecules that inhibit ELG1-dependent DNA repair in human embryonic kidney (HEK293T) cells expressing luciferase-tagged ELG1 | AID 504467, 2011 | 330,000 tested, 2.3% active | HEK293T ELG1-luciferase reporter, luminescence, 16 h; DNA damage induced by 5-fluorouridine | Potency, µM (top dose mostly 46.1 µM), usual class: inhibitors; also: nearly all actives have a fitted effect of over 55% in size
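Cells (2,000 per well) received 5-fluorouridine plus test compound or DMSO and were incubated 16 hr at 37 °C, 5% CO2. Luciferase activity was read by luminescence 30 min after ONE-Glo addition; signal suppression marked inhibition of damage-induced ELG1 function.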
TDP1 inh: qHTS Assay for Inhibitors of Tyrosyl-DNA Phosphodiesterase (TDP1); Potency, µM (series often up to 130 µM), usual class: inhibitors; 350,000 tested, 0.28% active; Tyrosyl-DNA phosphodiesterase 1 (Homo sapiens), Q9NUW8; recombinant TDP1, AlphaScreen DNA substrate cleavage; AID 485290, 2010; also: nearly all actives have a fitted effect of over 40% in size
Target sequence (Q9NUW8 whole entry, looked up): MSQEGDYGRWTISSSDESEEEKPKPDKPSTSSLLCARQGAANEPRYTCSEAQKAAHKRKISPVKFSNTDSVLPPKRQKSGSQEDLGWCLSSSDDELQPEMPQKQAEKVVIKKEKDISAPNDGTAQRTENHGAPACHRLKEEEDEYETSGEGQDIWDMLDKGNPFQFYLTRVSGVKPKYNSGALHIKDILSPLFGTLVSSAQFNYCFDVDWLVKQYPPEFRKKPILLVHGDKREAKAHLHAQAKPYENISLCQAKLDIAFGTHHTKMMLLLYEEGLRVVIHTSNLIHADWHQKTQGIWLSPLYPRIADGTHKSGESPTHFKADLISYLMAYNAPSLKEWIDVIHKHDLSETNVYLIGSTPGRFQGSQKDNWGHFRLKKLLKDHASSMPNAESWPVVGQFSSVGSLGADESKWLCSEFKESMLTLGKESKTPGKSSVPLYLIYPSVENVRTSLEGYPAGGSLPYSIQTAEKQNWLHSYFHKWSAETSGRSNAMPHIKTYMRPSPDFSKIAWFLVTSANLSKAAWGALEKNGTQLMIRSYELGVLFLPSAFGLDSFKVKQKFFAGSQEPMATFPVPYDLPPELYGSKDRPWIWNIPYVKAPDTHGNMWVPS
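Here, a 5' biotin and 3' phosphotyrosine-FITC DNA oligonucleotide reports Tdp1 activity: intact substrate bridges AlphaScreen beads, while cleavage leaves a 3' phosphate and drops signal. All incubations at room temperature.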
IL1B secr inh: qHTS for Inhibitors of Inflammasome Signaling: IL-1-beta AlphaLISA Primary Screen | activity change, % at 57.5 µM | 360,000 tested, 4.7% active | THP-1 LPS/ATP IL-1B secretion, AlphaLISA, 16 h; active compounds read low; in the data active = activity change below about -50%; inconclusive = mostly about -30% to -49%
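THP-1 cells pretreated 1 hr with compounds (up to 57.5 uM final), then stimulated with LPS (250 ng/mL final) plus ATP (1.25 mM final); secreted IL-1B measured by AlphaLISA after 16 hr, decreased signal indicating inhibition.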
TDP1 cell noCPT: qHTS for Inhibitors of human tyrosyl-DNA phosphodiesterase 1 (TDP1): qHTS in cells in absence of CPT; DT40 Tdp1-/- hTDP1 cells, no CPT, ATP luminescence, 48 h; Potency, µM (series often up to 46.2 µM), hits mostly inhibitors; 420,000 tested, 15% active; AID 686978, 2013; also: nearly all actives have a fitted effect of over 55% in size
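DT40 Tdp1-/-;hTDP1 cells, no CPT (DMSO vehicle only), 400 cells/well; compounds pin-transferred; ≥48 hr, 37 °C; CellTiter-Glo 30 min RT dark, luminescence read.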
DT40 TDP1 CPT: qHTS for Inhibitors of human tyrosyl-DNA phosphodiesterase 1 (TDP1): qHTS in cells in presence of CPT. chicken DT40 Tdp1-/-;hTDP1 cells + 20 nM CPT, ATP luminescence, 48 h. Potency, µM (highest dose often 46.2 µM), hits mostly inhibitors. 420,000 tested, 12% active. AID 686979, 2013; also: nearly all actives have a fitted effect of over 55% in size
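Cell growth measured by CellTiter-Glo luminescence after a minimum 48 h, 37 C compound exposure with 20 nM CPT in Tdp1-knockout DT40 cells stably expressing hTDP1, seeded 400/well; qHTS titration format.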
A number is an active result; . = inactive; ? = inconclusive; / = no result given; [ ] = dose if it differs, or a comment. Only some compounds are listed: those with a hit (about 19% of all), similar ones and a draw of the others. Unless noted, calls follow the shape of the dose curve; as a rule, active = well fitted curve in the direction sought with a large enough effect; inconclusive = small, poorly fitted or top-dose-only effect, or another doubt; inactive = no such curve, though single readings can be large; an effect the other way counts as inactive or inconclusive.

SMILES	Giardia killer	ELG1 repair inh	TDP1 inh	IL1B secr inh	TDP1 cell noCPT	DT40 TDP1 CPT
CN(Cc1ccccc1N1CCCC1)C(=O)c1cc2ccccc2o1	.	?	.	.	?	?
CCOC(=O)c1ccc(N2C(=O)c3n[nH]c(-c4ccco4)c3C2c2ccc(O)c(OC)c2)cc1 (configuration not stated)	/	/	.	/	?	?
COc1ccc(-c2nc3ccccc3c(=O)n2Cc2ccc(CNC(=O)CO)cc2)cc1COc1ccc(NC(C)=O)cc1	/	/	79µM	/	/	/
COc1ccc2[nH]cc(CCNc3nc(-c4ccoc4)nc4ccccc34)c2c1	/	/	.	/	?	?
CCSc1nnc2n1C(C)(C)Cc1ccccc1-2	.	.	.	.	.	.
CCN(CC(=O)Nc1ccc2c(c1)OCCO2)C(=O)c1cc(Cl)nc2ccccc12	.	.	.	.	.	.
COCCn1c(SCC(=O)Nc2cc(C)on2)nc2ccccc2c1=O	.	?	.	.	?	.
CC1Cc2cc(S(=O)(=O)N3CCC(C(=O)N(C)Cc4ccccc4)CC3)ccc2N1C(=O)C1CC1 (configuration not stated)	.	21µM	.	.	?	?
CCN(CC)c1ccc(/C=N/NC(=O)c2cccc(S(=O)(=O)Nc3ccccc3OC)c2)c(O)c1	.	.	.	.	2.91µM	3.26µM
N/C(Cc1ccc(Cl)cc1)=N\OC(=O)Cc1ccc([N+](=O)[O-])cc1	.	.	.	-103	?	?
COc1cccc(C(C)NC(=S)NCc2ccc(Cl)cc2)c1 (configuration not stated)	.	?	.	.	.	.
COc1ccc(Cl)cc1N1C(=O)/C(=C/c2sccc2C)N=C1SCC(=O)NC1CC1	.	/	/	-70	16µM	?
Cc1cc(C)c(NC(=O)CS(=O)CC(=O)Nc2ccc(-n3cnnn3)c(C)c2)c(C)c1 (configuration not stated)	.	.	/	.	?	?
CC(=O)Nc1ccc(-c2cc(NC(C)=O)n(-c3ccccc3)n2)cc1	.	.	.	.	.	.
Cc1cc(C)c2cc(CN(Cc3ccco3)C(=O)NCc3ccccc3)c(=O)[nH]c2c1	.	8.2µM	.	-58.2	.	.
COc1ccccc1CNC(=O)CN(C)CC(=O)Nc1ccc(F)c(F)c1F	.	.	.	.	.	.
O=S(=O)(Nc1ccc(-c2ccc(N3CCCC3)nn2)cc1)c1ccc(OC(F)(F)F)cc1	/	/	.	/	?	15µM
CN(C)c1ccc(CNCCC(Cc2ccccc2)c2ccco2)cc1 (configuration not stated)	.	.	.	-99.4	10.3µM	9.2µM
COc1cccc(-c2nnc(NC(=O)CCS(=O)(=O)c3ccc(C)cc3)o2)c1	.	.	.	?	?	?
CC1CC(C)(C)CC2(C1)NC(=O)N(CC(=O)Nc1cc(C(F)(F)F)ccc1N1CCCCC1)C2=O (configuration not stated)	.	/	/	.	?	?
Cc1cccc(CCNS(=O)(=O)c2ccc3c(c2)CCN3C(=O)CCC(=O)O)c1	.	.	.	.	.	.
O=C(NC(c1ccc(-c2ccccc2)cc1)c1cnccn1)C1CCN(CCN2C(=O)c3ccccc3C2=O)CC1 (configuration not stated)	/	/	/	.	23µM	23µM
Cc1ccnc(Nc2nc(-c3ccc(O)c(O)c3)cs2)c1	.	?	.	-60	3.3µM	2.1µM
O=C(CCC1N=C2c3ccccc3N=C(SCc3ccc(Cl)cc3)N2C1=O)NCCc1ccccc1 (configuration not stated)	/	/	.	/	?	18µM
CN1C(=O)C2(CCCCC2)C1c1ccccc1 (configuration not stated)	.	?	/	.	.	.
COc1cc(OC)cc(C(=O)Nc2nc3ccc(S(C)(=O)=O)cc3s2)c1	.	?	.	.	?	.
COc1ccc(-n2cc(C#N)c(=O)[nH]c2=O)cc1	.	.	.	.	.	.
CCOC(=O)c1c(C)oc2ccc(N(C(=O)Oc3ccccc3)S(=O)(=O)c3ccccc3)cc12	/	/	.[12.3 µM]	/	.	.
Cc1ccc(NC(=O)CNC(=O)c2ccc(OC(F)F)cc2)cc1S(=O)(=O)N1CCCCCC1	.	/	/	?	?	?
